Dicer inh = blocks human Dicer maturation of pre-miR-21; Q9UPY3; cat-ELCCA pre-miR-21 Dicer processing, chemiluminescence; hits give high values; z-score at 25 µM; 47,000 tested, 6% active; AID 1347074; in the data active = z-score above about 3, passing the limit was not always enough;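 note: higher signal means more uncleaved substrate so more Dicer inhibition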
Target sequence (Q9UPY3 whole entry, looked up): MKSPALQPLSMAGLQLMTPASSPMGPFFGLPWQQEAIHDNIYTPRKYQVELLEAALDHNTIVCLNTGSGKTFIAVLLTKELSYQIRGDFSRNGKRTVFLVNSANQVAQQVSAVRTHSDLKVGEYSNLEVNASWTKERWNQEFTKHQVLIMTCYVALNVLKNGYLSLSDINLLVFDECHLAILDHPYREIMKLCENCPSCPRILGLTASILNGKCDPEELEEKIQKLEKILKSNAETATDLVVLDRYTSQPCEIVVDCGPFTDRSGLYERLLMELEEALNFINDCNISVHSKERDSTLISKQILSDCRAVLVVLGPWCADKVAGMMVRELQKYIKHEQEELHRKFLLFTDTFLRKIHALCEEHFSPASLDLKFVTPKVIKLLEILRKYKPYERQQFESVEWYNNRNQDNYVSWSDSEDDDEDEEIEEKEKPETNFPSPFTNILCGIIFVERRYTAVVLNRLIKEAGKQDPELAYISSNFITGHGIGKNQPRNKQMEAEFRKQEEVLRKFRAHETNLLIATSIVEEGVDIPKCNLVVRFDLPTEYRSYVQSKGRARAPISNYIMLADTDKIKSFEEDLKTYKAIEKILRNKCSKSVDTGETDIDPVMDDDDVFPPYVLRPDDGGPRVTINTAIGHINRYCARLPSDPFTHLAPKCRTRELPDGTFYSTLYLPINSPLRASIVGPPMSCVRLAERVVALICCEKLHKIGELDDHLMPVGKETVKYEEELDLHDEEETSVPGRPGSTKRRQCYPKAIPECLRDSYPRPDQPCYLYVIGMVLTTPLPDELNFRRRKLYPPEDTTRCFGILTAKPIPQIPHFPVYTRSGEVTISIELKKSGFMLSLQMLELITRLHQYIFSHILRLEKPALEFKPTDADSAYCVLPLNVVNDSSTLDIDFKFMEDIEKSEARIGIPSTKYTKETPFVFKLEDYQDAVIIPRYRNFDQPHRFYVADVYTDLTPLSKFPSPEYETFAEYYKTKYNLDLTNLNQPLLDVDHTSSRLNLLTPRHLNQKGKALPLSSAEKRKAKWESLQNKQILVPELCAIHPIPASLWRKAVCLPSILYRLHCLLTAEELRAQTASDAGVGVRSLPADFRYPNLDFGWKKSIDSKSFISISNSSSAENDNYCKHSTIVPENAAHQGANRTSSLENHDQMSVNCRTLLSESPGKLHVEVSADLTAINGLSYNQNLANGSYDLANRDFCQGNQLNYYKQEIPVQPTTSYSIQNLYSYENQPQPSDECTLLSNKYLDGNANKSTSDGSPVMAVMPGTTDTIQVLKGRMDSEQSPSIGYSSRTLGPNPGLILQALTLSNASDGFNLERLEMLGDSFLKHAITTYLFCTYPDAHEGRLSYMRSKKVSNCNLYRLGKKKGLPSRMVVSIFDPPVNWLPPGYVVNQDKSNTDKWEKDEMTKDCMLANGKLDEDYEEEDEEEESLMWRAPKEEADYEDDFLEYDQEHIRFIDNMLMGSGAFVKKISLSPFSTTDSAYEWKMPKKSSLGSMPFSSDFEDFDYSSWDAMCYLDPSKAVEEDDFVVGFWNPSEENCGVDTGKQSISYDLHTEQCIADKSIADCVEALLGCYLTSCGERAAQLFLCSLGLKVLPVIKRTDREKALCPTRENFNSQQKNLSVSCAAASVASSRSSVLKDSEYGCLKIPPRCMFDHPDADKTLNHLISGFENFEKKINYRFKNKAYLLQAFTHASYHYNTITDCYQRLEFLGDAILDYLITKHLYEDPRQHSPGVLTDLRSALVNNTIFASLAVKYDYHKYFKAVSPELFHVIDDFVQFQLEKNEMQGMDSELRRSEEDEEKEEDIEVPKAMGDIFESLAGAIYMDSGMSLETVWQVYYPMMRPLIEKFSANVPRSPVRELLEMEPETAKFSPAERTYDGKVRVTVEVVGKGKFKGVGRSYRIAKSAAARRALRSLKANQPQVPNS
Numbers stand for hits; . = inactive. Only a selection was taken, and hits are over-represented in it overall.

SMILES | Dicer inh
CC(C)(C)S(=O)(=O)/C(C#N)=C/N/N=C/c1ccccc1Cl | .
O=C(CN1C(=O)/C(=C\c2ccc(OCc3ccccc3)cc2)N=C1c1ccccc1)c1cccs1 | .
O=C(NC(=O)c1cnn2c(C(F)(F)F)cc(C(F)(F)F)nc12)Nc1ccc(Cl)cc1 | .
COc1ccc(-c2nc3c4c5c(sc4ncn3n2)CCCC5)cc1 | .
COc1ccc(Sc2ccc(C)cc2)c([N+](=O)[O-])c1 | .
N#Cc1nc(COc2cccc(Cl)c2)oc1NCc1cccnc1 | 3.79
CCOc1ccc(-c2nc(C#N)c(N3CC(C)CC(C)C3)o2)cc1 (stereo not drawn) | .
CCCCOC(=O)C1=C(C)NC2=C(C(=O)CCC2)C1c1ccc(OC)c(OC)c1 (stereo not drawn) | .
CCN(CC)CCCC(C)Nc1nc(C)nc2cc(Cl)ccc12 (stereo not drawn) | .
O=c1/c(=C/c2cccnc2)sc2nc(-c3ccccc3)c(-c3ccccc3)n12 | .
c1ccc2[nH]c(CCc3nc4ccccc4[nH]3)nc2c1 | .
CNC(=O)NNC(=O)c1ccc(C(C)(C)C)cc1 | .
O=c1c2c(n3cnnc3n1CCc1ccccc1)-c1ccccc1CC21CCCCC1 | .
COC(=O)c1sccc1N/N=C/c1ccc(F)cc1 | .
CSCCC1Oc2ccccc2C2CC(c3ccccc3O)=NN12 (stereo not drawn) | .
CCOC(=O)c1sc2sc(C(=O)OCC)c(C)c2c1C | .
COc1ccc(-c2nc3c4c5c(sc4ncn3n2)C(C)(C)NC(C)(C)C5)cc1OC | .
CC(CN(C)Cc1ccccc1)OC(=O)C1COc2ccccc2O1 (stereo not drawn) | 3.5
O=C1C=C(NC2Cc3ccccc3C2)CC(c2cccc(Cl)c2)C1 (stereo not drawn) | .
CC(=NCc1cccc(CN=C(C)c2ccccc2O)c1)c1ccccc1O | .
CCOC(=O)C1CCN(S(=O)(=O)c2ccc(Br)cc2)CC1 | .
Cc1cc(NS(=O)(=O)c2ccc(Nc3nc(-c4c(C)nc5ccccn45)cs3)cc2)no1 | 3.48
COc1ccc(C2C3=C(CC(C)(C)CC3=O)Nc3cc(OC)c(OC)cc32)cc1 (stereo not drawn) | .
COc1ccc(-c2cc3nccc(-c4ccccc4O)n3n2)cc1 | .
c1ccc2nc(N3CCOCC3)c(N3CCOCC3)nc2c1 | .
SMILES | Dicer inh
Nc1ccc(Cc2nc3ccccc3[nH]2)cc1 | .
COc1cccc(-n2c(CCC(=O)O)ccc2-c2cccs2)c1 | .
CN(C)c1ccc(C2CC(=O)c3cnc(NCCN4CCOCC4)nc3C2)cc1 (stereo not drawn) | .
O=C(O)c1ccc(NS(=O)(=O)c2ccc3c4c(cccc24)C(=O)S3)cc1 | .
C/C(=N\O)C(C)(C)Nc1cc(C(F)(F)F)cc(C(F)(F)F)c1 | .
CCOc1ccc(NC(=S)NC(c2ccccc2)c2ccccc2)cc1 | .
Cc1ccc(C(=O)O)cc1-n1cccc1 | .
CCOc1cc(C2c3c(oc4ccccc4c3=O)C(=O)N2c2nc(C)c(C)s2)ccc1O (stereo not drawn) | .
COC(=O)C1C2CCC(C2)C1C(=O)OCC(=O)c1ccc(Br)cc1 (stereo not drawn) | .
Cc1cc(Cl)c(OC(=O)c2c(Cl)cccc2Cl)c(Cl)c1 | .
CC(=O)NC(Nc1ccc(F)c(Cl)c1)(C(F)(F)F)C(F)(F)F | .
O=C(c1nc2nc(-c3ccccc3)cc(C(F)(F)F)n2n1)N1CCOCC1 | .
COc1ccc(C2Nn3c(nnc3-c3ccccc3)SC2C(=O)NCC2CCCO2)cc1Cl (stereo not drawn) | 6.6
CC1(C)CC(NCC(=O)N2c3ccccc3Sc3ccc(Cl)cc32)CC(C)(C)N1 | 3.28
CCOc1cccc(=O)c2c(C)n(-c3ccc4c(c3)OCO4)c(C)c12 | .
CCCCOc1c(Nc2cccc(OC)c2)c(=O)c1=O | .
CC1(C)Cc2c(sc3ncn4nc(-c5ccncc5)nc4c23)C(C)(C)N1 | .
CN=C1SC(CC(=O)O)C(=O)N1C (stereo not drawn) | 20
O=[N+]([O-])c1ccc(/C=N/Nc2nccc(-c3cccnc3)n2)cc1 | .
CCc1ccc(-c2csc(Nc3ccc(S(N)(=O)=O)cc3)n2)cc1 | .
COC(=O)Cn1cnc(=O)c(C#N)c1C | 3.37
Cc1ccc(N2C(=O)/C(=C\c3coc4cc(C)cc(C)c4c3=O)SC2=S)c(C)c1 | .
COc1cc(/C=N/N=C2/SC(CC(=O)O)C(=O)N2C)cc(OC)c1OC (stereo not drawn) | .
CC(C)(C)c1ccc(C(=O)Oc2c(Cl)cncc2Cl)cc1 | .
O=C(NC(Sc1ncccn1)C(=O)c1ccccc1)c1ccccc1 (stereo not drawn) | .
SMILES | Dicer inh
Cc1cc(/C=C(\C#N)S(=O)(=O)c2ccccc2)c(C)s1 | .
O=C1OC(Nc2ccccc2SCc2ccccc2Cl)c2ccccc21 (stereo not drawn) | 3.3
CCOC(=O)c1c(NC(=O)c2cccs2)sc2c1CCCC2 | .
CC1CCN(C(=O)Cn2cnc3c2c(=O)n(C)c(=O)n3C)CC1 | 3.13
COc1ccc(C2c3c(oc4ccc(C)cc4c3=O)C(=O)N2c2nc(C)c(C)s2)cc1OC (stereo not drawn) | .
C=CCNC(=O)C(=O)NCCc1c[nH]c2ccccc12 | 3.71
CC1=NN(c2ccccc2)C(C2=C(C)CCCC2(C)C)C1 (stereo not drawn) | 3.2
Cc1ccc(SCC(=O)Nc2nnc(SCC(=O)Nc3ccc(F)c(F)c3F)s2)cc1 | .
COc1cc(C2Nc3ccccc3S(=O)(=O)N2Cc2ccccc2)cc(Br)c1OC (stereo not drawn) | .
COC(=O)C1=NNC(C(=O)OC)=C2COCOCC12 (stereo not drawn) | .
COc1ccc(C2=NN3C(C2)c2ccccc2OC3c2ccncc2)cc1 (stereo not drawn) | .
COC(=O)c1ccsc1NC(=O)CN1CCN(S(=O)(=O)c2ccc(Cl)cc2)CC1 | 3.05
COc1cccc(OC)c1C(C)(O)C(OC)OC (stereo not drawn) | .
Cc1cc(C)nc(NS(=O)(=O)c2ccc(NCc3cc(Br)ccc3O)cc2)n1 | .
Nc1nc(NCc2cccs2)nn1-c1ccccc1 | 4.27
COc1cc2nc(C(C)(C)C)oc(=O)c2cc1OC | 4.12
O=C(O)c1ccc(-c2ccsc2)cc1 | .
Cc1ccc(C(C)NC(=S)Nc2ccc(Cl)cc2)c(C)c1 (stereo not drawn) | .
CCCCCCOc1ccc(OC(=O)c2ccncc2)cc1 | 8.9
O=C(COc1ccc2c(c1)oc(=O)c1ccccc12)OCc1ccccc1 | 4.55
Cn1c(=O)c2c(ncn2CC(=O)N2CCCCC2)n(C)c1=O | .
Cc1cc(NC(=O)c2ccc(Cl)cc2Cl)n(C(C)(C)C)n1 | .
O=C(CCSc1nc(-c2ccc3c(c2)OCO3)cc(C(F)(F)F)n1)N1CCOCC1 | .
COc1ccc(C)cc1NC(c1ccccn1)c1ccc2cccnc2c1O (stereo not drawn) | .
COC(=O)c1ccsc1NC(=O)CN1c2cccc3cccc(c23)S1(=O)=O | .
SMILES | Dicer inh
O=c1c2cn[nH]c2[nH]c(=S)n1-c1ccc(Cl)cc1 | .
Cn1cnc([N+](=O)[O-])c1Sc1cccs1 | .
COC(=O)CSc1cc(C)nc(NC(C)=O)n1 | .
N/C(=N\NS(=O)(=O)c1ccccc1)c1cnccn1 | .
CCc1ccc(N=C(N)N=C(N)N)cc1 | .
O=c1oc(-c2cccc(Br)c2)nc2ccc(O)cc12 | .
COc1ccc(NS(=O)(=O)c2ccc(NS(=O)(=O)c3ccc(Cl)cc3)cc2)cc1 | .
C=CCSc1nc2c(c(=O)n1CC)C1(CCCC1)Cc1ccccc1-2 | .

Screening data (PubChem BioAssay)
